In PubChem BioAssay (NCI):
Where “and” joins values, the source holds several entries; their conditions need not be identical. Equal entries are not always repeated. The panel holds about 83,000 compounds, 20% with a hit somewhere; the sample as a whole holds those more often.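 Activity criterion: percent growth below 10, measured after cells in 96-well plates were exposed to a single compound concentration for 48 hours.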 Calls of active or inactive are those of the source.

Tested on: MDA-MB-468 breast
Assay: NCI-60 one-dose screen, 48 h (100 = growth as untreated, 0 = no growth, -100 = all killed)
Details: 10 µM unless noted

Compound	growth
Brc1ccc(-c2cc(-c3ccc4c(c3)OCCO4)n[nH]2)s1	7.7% (active)
CCOc1ccccc1/C=N\N=C(N/N=C/c1ccccc1OCC)N/N=C/c1ccccc1OCC	-30.4% (active)
C#CCC(C(=O)OCC)C(=O)OCC	108% (inactive)
COc1cc2c(c(OC)c1OC)CCC(c1cccc(NC(=O)c3cccc(Br)c3)c1)O2 (stereo not given)	75.2% (inactive)
CN(C)Cc1ccc(NC(=O)c2cncc(C#Cc3cnc(N)c4ncccc34)c2)cc1C(F)(F)F	84% (inactive)
Cc1ccc(C(=O)NN)cc1	106% (inactive)
O=C(NCc1ccccc1)/C(=C/c1ccccc1)NC(=O)c1ccccc1	93.9% (inactive)
O=C1/C(=C/c2cccc(O)c2)COc2ccc(O)cc21	52.8% (inactive)
COc1cc(C=Nc2oc(-c3ccccc3)c(-c3ccccc3)c2C#N)cc(CN2CCCCC2)c1O	95.6% (inactive)
O=C(O)c1cccc(N/C=C/C(=O)c2cc3cc(Br)ccc3oc2=O)c1	96.1% (inactive)
COc1ccc(Cn2c(C(N)=O)cc3c2-c2nc(N)ncc2CCC3)cc1	82.1% (inactive)
COc1ccc2c(c1)C(=O)c1c-2c(=O)n(CCCCCCC(=O)NO)c2ccccc12	6.84% (active)
CCCCCCCCOC(=O)CC[C@@H](C)[C@H]1CC[C@H]2[C@@H]3[C@H](OC(=O)CCN)C[C@@H]4C[C@H](OC(=O)CCN)CC[C@]4(C)[C@H]3C[C@H](OC(=O)CCN)[C@]12C	3.95% (active)
O=C(O)c1ccccc1Cc1ccc(F)c2ccccc12	110% (inactive) and 102% (inactive)
CCN(CC)CCSc1c2ccc(Cl)cc2nc2ccc(OC)cc12	-17.5% (active)
CC1=NC2=Nn3c(c4cnn(-c5ccccc5)c4n/c3=N\N)NN2C(c2ccccc2)=C1	73.9% (inactive)
COC(=O)c1ccc2c(c1)nc(-c1cc3ccccc3[nH]c1=O)n2-c1cc(C(C)(C)C)[nH]n1	101% (inactive)
CSc1ccc(OC(C)=O)cc1C	93.8% (inactive)
COc1cc2c(cc1OCCCN1Cc3ccc(OCCCCC(=O)N4CCC(CCN5CCCC5)CC4)cc3C1)N=C(N)C21CCCC1	17.4% (inactive)
COc1ccc2c(c1)CC[C@@H]1[C@@H]2CC[C@]2(C)[C@@H](O)C(=O)C[C@@H]12	109% (inactive)
Oc1c(Cl)c2ccccc2c2ccccc12	112% (inactive)
C#Cc1ccc(NC(=O)c2ccc(/C=C/C(=O)c3nccn3C)cc2)cc1	-54.6% (active)
CCCCCCCCCCC(C[N+](C)(C)C/C=C/c1ccccc1)C(O)c1ccccc1 (stereo not given)	-69.4% (active)
O=c1oc2ccc(Br)cc2c(=O)n1-c1ccc(Cl)cc1F	-1.24% (active)
OC(COc1ccccc1Cl)COc1ccccc1Cl	102% (inactive)
COc1cc(Cc2cc(-c3ccccc3)nn(Cc3ccccc3)c2=O)cc(OC)c1OC	28.4% (inactive)
Cc1ccc(/C=C2\CN(C(=O)CCN3CCC(=NO)CC3)C/C(=C\c3ccc(C)cc3)C2=O)cc1	-54.2% (active)

Compound	growth
COc1ccc2c(c1)C(Br)=C(CCO)C2c1ccccc1 (stereo not given)	-40.2% (active)
O=C(/C=C(/C=C/c1ccc2[nH]ccc2c1)OB(F)F)/C=C/c1ccc2[nH]ccc2c1	-57% (active)
COC(=O)[C@]12CC[C@@H](C)[C@H](C)[C@@H]1C1=CC[C@@H]3[C@@]4(C)C(C=O)=C[C@@](C)(COS(C)(=O)=O)C4[C@H](O)C[C@@]3(C)[C@]1(C)CC2 (stereo not given in full)	-64.7% (active)
CCOC(=O)Nc1ccc2c(c1)C(=O)N(CCOC)c1ccccc1O2	20.2% (inactive)
CC1(C)CC[C@]2(c3nnc(-c4ccncc4)o3)CC[C@]3(C)C(=CC[C@@H]4[C@@]5(C)CCC(=O)C(C)(C)[C@@H]5CC[C@]43C)[C@@H]2C1	80% (inactive)
COc1ccc(CCN2CCC(Nc3nc4ccccc4n3Cc3ccc(F)cc3)CC2)cc1	-84.1% (active)
CC1=CC(=O)C=CC1=Nc1ccc(N(C)C)cc1	48.8% (inactive) and -87.8% (active)
CN(Cc1ccccc1)c1nc(Cl)c(C2CC(c3ccccc3)=NN2c2ccccc2)s1 (stereo not given)	98.7% (inactive)
O=C(/C=C/c1ccc2ccccc2c1)Nc1ncc(Cc2ccccc2)s1	64% (inactive)
CCn1cc(C(=O)N/N=C/c2ccc(Br)cc2)c(=O)c2cc(F)c(N3CCNC(C)C3)c(F)c21 (stereo not given)	82.5% (inactive)
COc1cnc2c(c1)C(=O)c1c-2n(CCCN2CCN(CCO)CC2)c(=O)c2cc([N+](=O)[O-])ccc12	76.6% (inactive)
CCc1c2c(nc3ccc(OC(=O)OCc4ccc(B5OC(C)(C)C(C)(C)O5)cc4)cc13)-c1cc3c(c(=O)n1C2)COC(=O)[C@]3(O)CC	-33.6% (active)
O=C(O)/C=C/c1ccc2c(c1)CCC2	104% (inactive)
CC1OC(O[C@@H]2C(O)C(CO)OC(O[C@H]3COC(O[C@H]4CC[C@]5(C)[C@H]6CC[C@]78OC[C@@]9(CC[C@](C)(C=O)C[C@H]97)[C@H](O)C[C@@]8(C)[C@]6(C)CC[C@H]5C4(C)C)[C@@H](OC4OC(CO)[C@@H](O)[C@@H](O)[C@@H]4O)[C@@H]3O)[C@H]2OC2OC[C@@H](O)[C@@H](O)[C@@H]2O)[C@@H](O)[C@@H](O)[C@H]1O (stereo not given in full)	34.5% (inactive)
Clc1ccc(-c2nc3ccc(/C(=N\N=C\c4ccccc4)c4ccccc4)cc3[nH]2)cc1	79.1% (inactive)
Nc1ncnc2c1N=C(c1ccc(F)cc1)CC(c1sc(Cl)nc1Cl)N2 (stereo not given)	91.4% (inactive)
CCCCC[C@H]1C/C=C2/C(=O)C(Cl)=C[C@@H]2C/C=C\CCCC(=O)O[C@@H](CCCCC)C/C=C2/C(=O)C(Cl)=C[C@@H]2C/C=C\CCCC(=O)O1	-46% (active)
CC(C)OP(=O)(O)c1ncc(-c2ccc(C(F)(F)F)cc2)c(NC2CCCCCC2)n1	28% (inactive)
CCNCCNc1cc(-c2ccc(C#N)cc2)c(C#N)c2nc3ccccc3n12	-14.1% (active)
CCC1CCc2nc3sc(C(=O)Nc4cccc(C)c4)c(N)c3cc2C1 (stereo not given)	44.5% (inactive)
N#CSc1c[nH]c2ccc(/C=C/C(=O)/C=C(O)/C=C/c3ccc4[nH]cc(SC#N)c4c3)cc12	-8.53% (active)
COc1ccc(CC(C)=C(c2ccc(OCCN(C)C)cc2)c2ccc(OCCN(C)C)cc2)cc1	68.3% (inactive)
C[n+]1c(/C=C/c2ccc([N+](=O)[O-])cc2)ccc2ccccc21	52.5% (inactive)
CN1CCN(CCCOC(=O)c2c3c(n4ccccc24)C(=O)c2ncccc2C3=O)CC1	43.7% (inactive)
CS(=O)(=O)N(c1cc(-c2ccc3ncnc(Nc4cccc(Cl)c4)c3c2)cnc1Cl)S(C)(=O)=O	-42.1% (active)
[O-]c1c[n+](-c2ccc(Cl)cc2)no1	98.7% (inactive)
COc1ccc(NS(=O)(=O)c2ccc(-c3cnc(C4CC4)o3)cc2)cc1Cl	9.75% (active)

Compound	growth
O=C1CC(c2ccc3c(c2)OCO3)Nc2cc3c(cc21)OCO3 (stereo not given)	-11.3% (active)
O=C1Nc2ccc(C(=O)O)c(O)c2C1=O	108% (inactive)
NCCSSC/C=C\CSSCCN	94.6% (inactive)
COc1ccc(-c2cnc(-c3ccncc3-c3cccc(OC)c3)o2)cc1	31.8% (inactive)
Cc1ccc2c(-c3cc(-c4ccccc4)nc(N)c3C#N)cc(=O)oc2c1	103% (inactive)
COc1ccc(C(=O)/C=C/c2cn(Cc3ccc(Cl)cc3)c3ccccc23)cc1	-28.2% (active)
CC1CCN(S(=O)(=O)c2ccc(S(=O)(=O)N3CCCC(c4nc5c(nnn5Cc5cccc(Cl)c5)c(=O)[nH]4)C3)cc2)CC1 (stereo not given)	27.7% (inactive)
CCCCCCCCCOc1c(OC)cc(C2CC(=O)Nc3c2c(C)nn3-c2nc3ccccc3[nH]2)cc1OC (stereo not given)	-55.6% (active)
O=S1(=O)N(CCNc2nccc(-c3c(-c4cccc(O)c4)nc4sccn34)n2)CCN1Cc1ccccc1	94.4% (inactive)
O=C(Cc1nc2ccc([N+](=O)[O-])cc2nc1CC(=O)c1ccccc1)c1ccccc1	68.9% (inactive)
CCCCCCCC/C=C\CCCCCCCCOc1cccc(CC(=O)NCC[N+](C)(C)C)c1	93.1% (inactive)
COc1cc2oc(-c3cccc(C(=O)N[C@@H](CC(C)C)C(=O)OC(C)(C)C)c3)cc(=O)c2c(OC)c1OC	85.6% (inactive)
CCCCCCCCn1ccc2cc(NC(=O)Cn3cc(CN4CCC(C)CC4)nn3)ccc21	-52.9% (active)
OC(c1ccccn1)C(O)c1ccccn1 (stereo not given)	113% (inactive)
O=c1oc2cc(OS(=O)(=O)c3ccccc3)c(Cl)cc2c2c1CCCCCC2	62.2% (inactive)
CCc1c(Cl)nc(N)nc1Nc1ccc(C)c(C)c1	83.2% (inactive)
CC(C)[N+](C)(CCOC(COc1ccccc1)COc1ccccc1)C(C)C	12.8% (inactive)
CCN(CC)CCNc1c(C)cc(CO)c(Cl)c1C	-8.33% (active)
C#Cc1cccc(NC(=O)C2CCCCN2C(=O)CCl)c1 (stereo not given)	-60.1% [8.25 µM] (active)
COc1cc(/C=C/C(=O)c2ccc(Nc3nc(NCCO)nc(N4CCOCC4)n3)cc2)cc(OC)c1OC	2.9% (active)
Cc1ccc(NC(=O)c2cc3ccccc3cc2O)c(C)c1	87.6% (inactive)
C=C(C)[C@@H]1CC[C@]2(C#N)CC[C@]3(C)[C@H](CC[C@@H]4[C@@]5(C)CCCNC(C)(C)[C@@H]5CC[C@]43C)[C@@H]12	19.3% (inactive)
COc1ccc(-c2nc(-c3ccccc3OCc3ccccc3OC)nc(C)c2C(C)=O)cc1	72% (inactive)
Cc1ccc(Cc2cnc(NC(=O)c3ccc4noc(-c5ccccc5)c4c3)s2)cc1	91% (inactive)
C=C1C(=O)O[C@@H]2C[C@@H](C)[C@H](OC)CC(=O)[C@](C)(OC(C)=O)C[C@H](OC(=O)/C(C)=C\C)[C@@H]12	54.5% (inactive)
COc1ccc(-c2c(C#N)cnc(N)c2-c2nc3cc(C)c(C)cc3[nH]2)cc1	57.9% (inactive)
